# Source: PubChem (several laboratories)
# Tat export inh – blocks Tat-dependent protein export in E. coli. E. coli MC4100 TorA-mCherry Tat export, fluorescence. inhibition, % at 10 µM. hit rate 0.036% among 340,000;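 active = mean replicate inhibition at least 50% and at least half of replicates individually reaching 50%; inconclusive = only one of the two criteria met; inactive = neither criterion met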;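 also: exported cargo escapes ClpAP degradation while cytoplasmic cargo is degraded and loses fluorescence; 0% = median of neutral control wells and 100% = median of NaSCN control wells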
# E coli growth-1 – reduces bacterial viability in AddAB counter-screen; E. coli V3065 growth, OD600 absorbance, 18 h; inhibition, % at 11.9 µM; hit rate 0.27% among 330,000; AID 449728;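 active = inhibition above the campaign's mean inhibition across all tested compounds plus 3 SD, cut at about 9.9% in these data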;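 also: uninfected addAB+ strain grown without phage in ampicillin broth; 0% = DMSO wells and 100% = ciprofloxacin 0.95 µg/ml wells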
# phage Ecoli inh – E. coli growth loss with phage present; growth absorbance; inhibition, % at 11.9 µM; hit rate 0.26% among 360,000; AID 651602; in the data active = inhibition above about 11%
# AddAB inh – less growth of phage-infected E. coli with AddAB | E. coli expressing H. pylori AddAB, absorbance growth | inhibition, % at 11.9 µM | hit rate 0.29% among 330,000; in the data active = inhibition above about 12%;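 also: 0% = vehicle wells of infected cells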
# E coli growth-2 – inhibitors of Escherichia coli growth. hit rate 0.21% among 330,000. OD600 absorbance (test concentration not listed). AID 1053175. OD600, 23 h; hits give low values;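 active = OD600 absorbance below the run mean of sample wells minus 3.6 SD, in any replicate, cut at about 0.56 in these data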
# AddAB confirm – confirmation screen: growth loss of phage-infected E. coli expressing H. pylori AddAB | shares compounds with AddAB inh | E. coli V3065 expressing H. pylori AddAB, T4 phage, OD; T4 phage with gene 2 nonsense mutations | inhibition, % at 11.9 µM | hit rate 64% among 880 | AID 488942;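 active = mean inhibition above a set limit taken from the earlier primary screen, cut at about 13% in these data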;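 also: higher means less bacterial growth since AddAB block lets phage replicate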
# RecBCD counter – reduces growth of phage-infected RecBCD+ E. coli, AddAB inhibitor counter-screen; shares compounds with AddAB inh; E. coli V66 + mutant T4 phage, OD growth; inhibition, % at 11.9 µM; hit rate 73% among 880; AID 488955;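 active = mean inhibition above the mean of solvent-only control wells plus 3 SD, cut at about 4% in these data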;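 also: optical density read after an 18 h incubation at 37 °C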
# Bact viability – counter-screen for AddAB inhibitors: inhibitors of bacterial viability; inhibition, % at 11.9 µM; shares compounds with AddAB inh; hit rate 35% among 880; absorbance (AddAB counterscreen); in the data active = inhibition above about 25%
# Starred values were filed as active, the others as inactive; u = inconclusive; x = not tested or not shown. Rows were chosen to be rich in hits. Some 0.5% of all compounds tested hit in one or more screens of this group.
SMILES,Tat export inh,E coli growth-1,phage Ecoli inh,AddAB inh,E coli growth-2,AddAB confirm,RecBCD counter,Bact viability
COc1ccccc1Nc1nc(NCc2ccco2)c2ccccc2n1,x,0.9,4.2,-0.9,0.594,x,x,x
O=C1C2CCCN2C(c2ccc(F)c(F)c2)N1c1cccc(Cl)c1 (stereo unspecified),-7.3,1.2,0.3,2.4,0.719,x,x,x
C#Cc1ccc(C2C=C(C(=O)NCc3nc4ccccc4[nH]3)OC(OCc3ccc(CO)cc3)C2)cc1 (stereo unspecified),x,x,x,x,0.681,x,x,x
COc1ccc(S(=O)(=O)N2CCOC2CNC(=O)C(=O)NCCc2ccccc2)cc1C (stereo unspecified),-12.2,15.3*,3.7,42.8*,0.805,-0.4,-1.0,-2.2
O=[N+]([O-])c1ccc(/C=N/n2cnc3ccccc32)s1,-24.5,9.4,7.0,15.4*,x,97.7*,5.9*,20.0
Cc1cc(C)c2c(NC(=O)CCl)nn(C)c2n1,-0.3,65.2*,-0.2,93.4*,0.713,1.7,0.1,-0.1
CCn1c(C=NNC(=O)c2ccc(OC)cc2)nc2ccccc21,x,x,x,x,0.713,x,x,x
CCCCC(=O)NNC(=S)NC(=O)c1ccc(C)cc1,-7.8,-4.4,1.4,-5.9,0.609,x,x,x
CCOC(=O)c1ccccc1NC(=O)CSc1ccc(-c2ccccn2)nn1,11.6,12.8*,8.6,13.0*,0.696,6.2,7.8*,6.5
CCC(=O)NC(c1ccco1)c1cc(Cl)c2cccnc2c1OC (stereo unspecified),-19.6,-1.0,0.8,0.3,0.682,x,x,x
Cc1ccc(/C=N/NC(=O)C2(C)CC2(Br)Br)cc1 (stereo unspecified),2.7,2.5,1.5,-0.2,x,x,x,x
NNC(=O)c1cccc(Cn2cc(Br)c([N+](=O)[O-])n2)c1,-3.5,23.9*,9.2,27.2*,0.637,97.1*,11.7*,67.0*
CC(=NNC(=O)c1c(Br)c(C)nn1C)c1ccc(NC(=O)C(C)Oc2ccc(Cl)cc2C)cc1 (stereo unspecified),x,x,x,x,0.723,x,x,x
Cc1ccc(OCC(=O)c2c[nH]c3ccccc23)c([N+](=O)[O-])n1,7.1,20.2*,7.1,23.1*,0.64,46.2*,6.8*,42.3*
Cc1nnsc1C(=O)NNc1ccc(Cl)cc1,2.7,-0.5,0.3,0.4,0.672,x,x,x
O=C1NC(Cc2ccccc2)C(=O)N1Cc1ccccc1 (stereo unspecified),-4.1,x,1.9,x,0.638,x,x,x
COc1ccccc1NC(=O)c1ccc([N+](=O)[O-])o1,x,23.9*,9.3,30.3*,0.494*,98.0*,13.5*,43.2*
CO[C@@]12[C@H](COC(N)=O)C3=C(C(=O)C(C)=C(N)C3=O)N1C[C@@H]1N[C@@H]12,3.8,13.9*,3.2,15.1*,x,76.9*,16.4*,69.8*
COC(=O)C(NCc1cccc(CN(C(C(=O)OC)C(C)C)S(C)(=O)=O)c1)C(C)C (stereo unspecified),x,x,x,x,0.629,x,x,x
O=[N+]([O-])c1ccc(-c2ccc(C=NNc3nc(N4CCCCC4)nc(N4CCCCC4)n3)o2)cc1,x,x,x,x,0.69,x,x,x
O=C(O)COc1ccccc1C(Nc1cccnc1)c1cc(Cl)c2cccnc2c1O (stereo unspecified),10.6,x,x,x,0.649,x,x,x
CCCc1c(C)nc2ccc(OC)cc2c1SCCC(=O)O,-5.5,-0.7,0.1,15.5*,0.683,1.6,0.5,-2.3
O=C(NCCCNCCCNC(=O)c1ccc(/C=N/O)nc1)c1ccc(/C=N/O)nc1,4.7,11.7*,10.2,19.5*,x,4.4,3.8,4.2
O=C(NN=Cc1cccnc1)c1ccccc1OCc1ccc(Cl)cc1,x,x,x,x,0.645,x,x,x
CCn1cc(C(=O)O)c(=O)c2cc(F)c(N3CCN(C(=S)NC(=O)c4ccccc4Cl)CC3)cc21,-1.4,84.1*,9.6,98.0*,0.075*,101.8*,100.0*,101.8*
SMILES,Tat export inh,E coli growth-1,phage Ecoli inh,AddAB inh,E coli growth-2,AddAB confirm,RecBCD counter,Bact viability
O=C(Nc1cccc(NC(=O)c2cccs2)c1)c1ccc([N+](=O)[O-])o1,-13.4,16.2*,10.6,27.3*,0.409*,95.8*,9.4*,28.2*
CCN=C1SC(=Cc2ccc(Sc3ccc(Cl)cc3)o2)C(=O)N1CC,x,x,x,x,0.718,x,x,x
Cc1ccc(C(=O)NC(=Cc2cccs2)C(=O)NCCCn2ccnc2)cc1C,x,x,x,x,0.691,x,x,x
CCOc1cc(C=NNC(=O)CSc2cccc3cccnc23)ccc1O,x,x,x,x,0.651,x,x,x
CCOC(=O)N1CCN(c2c(NCCCN3CCCCCC3)c(=O)c2=O)CC1,-2.5,5.0,2.8,12.2*,0.749,-0.1,0.6,-2.3
COc1cc(OC)c(OC)cc1/C=N/NC(=O)c1cc(-c2cccn2C)n[nH]1,4.8,-1.7,3.3,-0.2,x,x,x,x
CCOc1ccc(NC(=O)NNC(=O)c2ccc3ccccc3c2O)cc1,-7.8,11.6*,10.6,12.8*,0.682,8.8,12.0*,10.9
OCCNc1nc(Nc2ccccc2)nc2ccccc12,-6.5,-2.2,-0.6,-2.6,0.674,x,x,x
O=[N+]([O-])c1ccc(Nc2ccccc2)c2nonc12,-6.6,-0.2,-0.2,2.4,x,x,x,x
COc1cccc(/C=N\NC(=O)c2ccc(Cn3cc(Br)c([N+](=O)[O-])n3)o2)c1O,-3.7,9.9*,10.1,16.4*,x,30.7*,7.1*,20.2
O=c1c2c(O)cc(O)cc2oc2c(O)ccc(OC3OC(CO)C(O)C(O)C3O)c12 (stereo unspecified),x,x,x,x,0.71,x,x,x
O=C(CSc1nc2ccccc2o1)Nc1ccc(N2CCOCC2)cc1,-10.6,13.4*,10.2,13.2*,0.565,14.6*,9.7*,12.0
C=CCSC(=S)NC1CCS(=O)(=O)C1 (stereo unspecified),-21.5,-1.9,2.7,3.7,0.502*,x,x,x
CCCOC(=O)C1C2C=C[C@]3(CN(CC4CCCO4)C(=O)C13)O2 (stereo partly specified),x,x,x,x,0.681,x,x,x
CN(Cc1ccccc1)C(=O)COC(=O)C1=NNC(=O)CC1,6.9,1.4,3.0,2.4,0.718,x,x,x
C=CCN1C(=O)[C@@H]2Cc3c([nH]c4ccccc34)C(c3ccc(O)cc3)N2C1=S (stereo partly specified),4.5,-1.2,x,1.2,0.0665*,x,x,x
CCN1C(=O)C2C(c3ccc(C)cc3)N3C(=O)N(c4ccc(C(F)(F)F)cc4)C(=O)[C@@]3(CC)C2C1=O (stereo partly specified),x,x,x,x,0.696,x,x,x
O=C(NNC(=O)C1CCN(S(=O)(=O)c2c(Cl)cccc2Cl)CC1)c1ccccc1O,1.6,9.6,10.4,12.9*,0.691,8.8,6.2*,6.5
